# Measured values published in PubChem BioAssay (EPA / NIEHS).
# Calls of active or inactive are those of the source. The calls were made as follows: active = hit-call score of the fitted dose curve at least 0.9, where 1 is the maximum; inactive = score below 0.9.
# Assay: APR_HepG2_MitoticArrest_72hr: Apredica 72-hour HepG2 Assay for Mitotic Arrest (AID 2282918)
# Conditions: high-content imaging, actives raise or lower the signal
# Experimental: APR_HepG2_72hr is a cell-based, multiplexed-readout assay that uses HepG2, a human liver cell line, with measurements taken at 72 hours after chemical dosing in a 384-well plate.APR_HepG2_MitoticArrest_72hr is one of 10 assay component(s) measured or calculated from the APR_HepG2_72hr assay. It is designed to make measurements of cell phenotype, a form of morphology reporter, as detected with fluorescence intensity signals by HCS Fluorescent Imaging technology.Data from the assay component APR_HepG2_MitoticArrest_72hr was analyzed into 1 assay endpoint. This assay endpoint, APR_HepG2_MitoticArrest_72hr, was analyzed with bidirectional fitting relative to DMSO as the negative control and baseline of activity. Using a type of morphology reporter, measures of protein for gain or loss-of-signal activity can be used to understand the signaling at the pathway-level as they relate to the gene . Furthermore, this assay endpoint can be referred to as a primary readout, because this assay has produced multiple assay endpoints where this one serves a signaling function. To generalize the intended target to other relatable targets, this assay endpoint is annotated to the cell cycle intended target family, where the subfamily is arrest.
# Cells were treated with dimethyl sulfoxide (DMSO) as a solvent control at a final concentration of 0.5% v/v or with compounds in DMSO with a resulting final DMSO concentration of 0.5% v/v. Compound treatment was done at concentrations of 0.39, 0.78, 1.56, 3.12, 6.24, 12.5, 25, 50, 100, and 200 uM in duplicate on each plate. Cells were treated with compounds for 1, 24, or 72 hr. Carbonyl […] m-chloro-phenylhydrazone (CCCP) and taxol were used as positive controls for mitochondrial function and cytoskeletal stability, respectively; DMSO served as the negative control for this experiment. Cells were fixed by the direct addition of 50 uL formaldehyde in Hank's Balanced Salt Solution (HBSS) to a final concentration of 3.7%. After incubation in the fixation medium for 30 min at room temperature (293-298 K), cells were rinsed twice with HBSS and treated with cell permeabilization buffer (16 uL of 0.5% Triton X-100) for 10 min at room temperature (293-298 K) before labeling. For mitochondrial membrane potential and mitochondrial measurements, pre-fixed cells were incubated with 50 uL of MitoTracker Red CMXRos (Invitrogen) at a concentration of 250 nM for 30 min before fixation. In the remaining cases, post-fixed cells were labeled by incubation with a multiplexed mixture of primary antibodies in HBSS for 60 min at room temperature (293-298 K) to detect immunoreactivity of c-Jun (1:500), phospho-histone H3 (1:100), phospho-histone H2A.x (1:200), p53 (1:400), alpha-tubulin (1:200) and Hoechst 33342 (2 ug/mL). Cells were labeled for multiplexed imaging on two separate plates: a) Hoechst 33342, MitoTracker Red, phospho-histone H3, and alpha-tubulin, and b) Hoechst 33342, phospho-histone H2A.x, and c-Jun. A final rinse with HBSS (50 uL) was performed before analysis. The primary and secondary antibodies for the proteins were phospho-histone H3 (rabbit anti-phospho-histone H3 and FITC-donkey anti-rabbit IgG), phospho-histone H2A.x (mouse anti-phospho-histone H2A.x and FITC-donkey anti-mouse IgG), c-Jun (rabbit anti-phospho-c-Jun and Cy3-donkey anti-rabbit IgG), p53 (sheep anti-p53 and Cy5-donkey anti-sheep IgG), alpha-tubulin (mouse anti-alpha-tubulin and Cy5-donkey anti-mouse IgG). These antibodies are available as the CellCiphr HepG2 assay kit (Millipore).Digital images of each well were captured using a Cellomics ArrayScan VTI (Thermo Scientific Cellomics) (0.8 NA objective, 0.63x optical coupler, and XF-93 filter set) at 20x magnification. The images were acquired using the autofocus feature of the ArrayScan instrument, which entails the following steps. First, the camera focuses on channel 1 (Hoechst 33342), where nuclei are identified. Second, a Z offset of 1 um is used for capturing mitochondria (MitoTracker Red). […]
Structure (SMILES),outcome,AC50
CCCCCCCCCCCCCCC,inactive,–
CN(C)CCOC(c1ccccc1)c1ccccc1,–,111 µM (active)
CCCCc1oc2ccccc2c1C(=O)c1cc(I)c(OCCN(CC)CC)c(I)c1,–,8.51 µM (active)
O=C(c1ccccc1)c1ccccc1,inactive,–
CC(=O)Nc1ccc(O)cc1,inactive,–
O=C1NS(=O)(=O)c2ccccc21,inactive,–
CCCCC=O,inactive,–
O=C(CCCN1CCC(O)(c2ccc(Cl)cc2)CC1)c1ccc(F)cc1,–,19.8 µM (active)
CN(Cc1cnc2nc(N)nc(N)c2n1)c1ccc(C(=O)N[C@@H](CCC(=O)O)C(=O)O)cc1,inactive,–
CCCCCCCCCCCCOS(=O)(=O)O,inactive,–
Cc1[nH]nc2c1N=C(c1ccccc1Cl)c1cc([N+](=O)[O-])ccc1N2,–,28.8 µM (active)
CS(=O)(=O)c1ccc([C@@H](CC2CCCC2)C(=O)Nc2cnccn2)cc1Cl,inactive,–
N=C(N)c1ccc(OCCCCCOc2ccc(C(=N)N)cc2)cc1,–,21.6 µM (active)
